ChEMBL document CHEMBL1157539, “Thousands of chemical starting points for antimalarial lead identification” (Nature, 2010)

Assays:
Format in all cases: functional
[1] = test system: Plasmodium falciparum; experiment: GSK_TCMDC: Inhibition of Plasmodium falciparum 3D7 in whole red blood cells, using parasite LDH activity as an index of growth. Test compounds present at 2uM
[2] = test system: Plasmodium falciparum; experiment: GSK_TCMDC: Inhibition of Plasmodium falciparum Dd2 in whole red blood cells, using parasite LDH activity as an index of growth. Test compounds present at 2uM
[3] = test system: HepG2; experiment: GSK_TCMDC: Percent inhibition of human HepG2 cell line. Test compounds present at 10uM.

**Q.** What does the source list for `CC(C)(C)c1ccc2[nH]c(-c3ccc(C(=O)NCCCc4ccccc4)cc3)nc2c1`?
**A.** Inhibition [1]: 95%; Inhibition [2]: 14%; Inhibition [3]: 11%

**Q.** With `COc1ccc2cc(CNCCCCCCNCc3ccc4cc(OC)ccc4c3)ccc2c1.CS(=O)(=O)O` as the molecule, how does the Inhibition [1] read?
**A.** Its Inhibition is 100%.

**Q.** And the Inhibition [2]?
**A.** Its Inhibition is 92%.

**Q.** And the Inhibition [3]?
**A.** Its Inhibition is 100%.

**Q.** `Cc1ccccc1C1CCN(C2CCC(NC(=O)/C=C/c3cccc(C(F)(F)F)c3)CC2)CC1` (stereo unspecified) was tested. Which Inhibition [1] did it give?
**A.** Its Inhibition is 100%.

**Q.** And the Inhibition [2]?
**A.** The Inhibition was 54%.

**Q.** And the Inhibition [3]?
**A.** The Inhibition was 96%.

**Q.** Which Inhibition [1] does the source give for `O=C(Nc1ccc2c(c1)CCC2)c1ccc(N2CCN(c3ccncc3)CC2)cc1.O=C(O)C(F)(F)F` here?
**A.** The Inhibition was 100%.

**Q.** What about the Inhibition [2] of the same molecule?
**A.** Its Inhibition is 75%.

**Q.** What about the Inhibition [3] of the same molecule?
**A.** The Inhibition was 72%.

**Q.** `N[C@@H](Cc1cc(I)c(Oc2ccc(O)c(Cl)c2)c(I)c1)C(=O)O` was tested. Which Inhibition [1] did it give?
**A.** Its Inhibition is 96%.

**Q.** What about the Inhibition [2] of the same molecule?
**A.** The Inhibition was 0%.

**Q.** What about the Inhibition [3] of the same molecule?
**A.** The Inhibition was 0%.

**Q.** What does the source list for `O=C(NC1CC1)c1cnc(N2CCN(Cc3ccc(Cl)cc3)CC2)c(Cl)c1.O=C(O)C(F)(F)F`?
**A.** Inhibition [1]: 93%; Inhibition [2]: 91%; Inhibition [3]: 39%

**Q.** What does the source list for `O=C(Nc1ccc(Cl)cc1)Nc1ccc2nonc2c1`?
**A.** Inhibition [1]: 94%; Inhibition [2]: 77%; Inhibition [3]: 0%

**Q.** For `CC(=O)Nc1ncc(C(=O)Nc2cccc(-c3cccc(-c4nc5cc(F)ccc5[nH]4)c3)c2)s1`, which Inhibition [1] is on record?
**A.** Its Inhibition is 100%.

**Q.** And the Inhibition [2]?
**A.** The Inhibition was 93%.

**Q.** And the Inhibition [3]?
**A.** Its Inhibition is 27%.

**Q.** For `O=C(Cn1c(CCc2cccc(F)c2F)nc(=O)c2ccccc21)N(Cc1ccc(-c2ccc(C(F)(F)F)cc2)cc1)C1CCN(C2CCOCC2)CC1.O=C(O)C(O)C(O)C(=O)O`, which Inhibition [1] is on record?
**A.** The Inhibition was 100%.

**Q.** And the Inhibition [2]?
**A.** The Inhibition was 76%.

**Q.** What about the Inhibition [3] of the same molecule?
**A.** Its Inhibition is 97%.

**Q.** Which Inhibition [1] does the source give for `Cl.Clc1ccc2c(N3CCN(CCN4CCN(c5ccnc6cc(Cl)ccc56)CC4)CC3)ccnc2c1` here?
**A.** Its Inhibition is 99%.

**Q.** And the Inhibition [2]?
**A.** The Inhibition was 100%.

**Q.** And the Inhibition [3]?
**A.** Its Inhibition is 10%.

**Q.** Which Inhibition [1] does the source give for `Cc1cccc2nc(-c3ccc(-c4ccc(NC(=O)Nc5cccc(C#N)c5)cc4)s3)[nH]c12` here?
**A.** Its Inhibition is 100%.

**Q.** What about the Inhibition [2] of the same molecule?
**A.** The Inhibition was 100%.

**Q.** What about the Inhibition [3] of the same molecule?
**A.** Its Inhibition is 33%.

**Q.** With `O=C(Nc1cccc(C(F)(F)F)c1)Nc1nc2ccc([N+](=O)[O-])cc2s1` as the molecule, how does the Inhibition [1] read?
**A.** Its Inhibition is 100%.

**Q.** What about the Inhibition [2] of the same molecule?
**A.** Its Inhibition is 76%.

**Q.** What about the Inhibition [3] of the same molecule?
**A.** The Inhibition was 81%.

**Q.** What does the source list for `OC(CNCc1ccccc1Oc1ccccc1)c1cccc(C(F)(F)F)c1` (stereo unspecified)?
**A.** Inhibition [1]: 100%; Inhibition [2]: 98%; Inhibition [3]: 0%

**Q.** What does the source list for `CCN(CC)c1ccc(C(c2ccc(N(CC)CC)cc2)c2ccc([N+](=O)[O-])cc2)cc1`?
**A.** Inhibition [1]: 82%; Inhibition [2]: 63%; Inhibition [3]: 20%

**Q.** Which results are given for `CN(C)c1ccc(CN2CCC(NC(=O)c3ccc(-c4cccc(F)c4)s3)CC2)cc1.O=C(O)C(F)(F)F`?
**A.** Inhibition [1]: 91%; Inhibition [2]: 18%; Inhibition [3]: 55%

**Q.** Which Inhibition [1] does the source give for `O=C(Nc1cccc(-c2ccc(-c3nc4cc(C(F)(F)F)ccc4[nH]3)cc2)c1)c1c[nH]cn1` here?
**A.** The Inhibition was 91%.

**Q.** And the Inhibition [2]?
**A.** Its Inhibition is 21%.

**Q.** What about the Inhibition [3] of the same molecule?
**A.** The Inhibition was 16%.

**Q.** Which Inhibition [1] does the source give for `CC1(C)N=C(NC(=O)c2cc([N+](=O)[O-])cc([N+](=O)[O-])c2)N=C(N)N1OCc1cccc2ccccc12` here?
**A.** Its Inhibition is 94%.

**Q.** What about the Inhibition [2] of the same molecule?
**A.** The Inhibition was 20%.

**Q.** And the Inhibition [3]?
**A.** Its Inhibition is 66%.

**Q.** How did the Inhibition [1] turn out when `CC(Sc1nc(-c2ccccc2)c(-c2ccccc2)o1)C(=O)NC1CC1` (stereo unspecified) was run?
**A.** The Inhibition was 94%.

**Q.** And the Inhibition [2]?
**A.** The Inhibition was 91%.

**Q.** And the Inhibition [3]?
**A.** The Inhibition was 13%.

**Q.** Which results are given for `CC1CNC(c2cccc(NC(=O)Nc3cccc(C4=NC(C)CN4)c3)c2)=N1.Cl` (stereo unspecified)?
**A.** Inhibition [1]: 94%; Inhibition [2]: 98%; Inhibition [3]: 7%

**Q.** For `O=C(Cc1c[nH]cn1)Nc1ccc(-c2ccc(-c3nc4cc(C(F)(F)F)ccc4[nH]3)s2)cc1`, which Inhibition [1] is on record?
**A.** The Inhibition was 100%.

**Q.** What about the Inhibition [2] of the same molecule?
**A.** The Inhibition was 99%.

**Q.** What about the Inhibition [3] of the same molecule?
**A.** Its Inhibition is 48%.

**Q.** How did the Inhibition [1] turn out when `Cl.O=C(Nc1ccc(Cl)c(Cl)c1)Nc1ccc2nccc(N3CCNCC3)c2c1` was run?
**A.** The Inhibition was 99%.

**Q.** And the Inhibition [2]?
**A.** The Inhibition was 62%.

**Q.** What about the Inhibition [3] of the same molecule?
**A.** The Inhibition was 18%.

**Q.** For `Cc1cc(-c2ccc(S(=O)(=O)Nc3cc4c(cc3OC(C)C)CCN(C)CC4)cc2)ccc1Cl.Cl`, which Inhibition [1] is on record?
**A.** The Inhibition was 90%.

**Q.** What about the Inhibition [2] of the same molecule?
**A.** Its Inhibition is 19%.

**Q.** What about the Inhibition [3] of the same molecule?
**A.** Its Inhibition is 33%.

**Q.** What does the source list for `Cc1ccc(-c2ccc3c(c2)C=C(C(=O)NC2CCN(CCNC(=O)c4cccs4)CC2)CCC3)cc1.O=C(O)C(F)(F)F`?
**A.** Inhibition [1]: 90%; Inhibition [2]: 30%; Inhibition [3]: 27%

**Q.** Which results are given for `O=C(Nc1ccc(Cl)cc1)c1ccc(CN2CCCN(Cc3cccc(F)c3)CC2)cc1.O=C(O)C(F)(F)F`?
**A.** Inhibition [1]: 91%; Inhibition [2]: 8%; Inhibition [3]: 59%

**Q.** `CN(CCCCNC(=O)c1ccc(-c2ccccc2)cc1)C1CCc2c(O)cccc2C1.O=C(O)C(=O)O` (stereo unspecified) was tested. Which Inhibition [1] did it give?
**A.** Its Inhibition is 100%.

**Q.** And the Inhibition [2]?
**A.** Its Inhibition is 21%.

**Q.** What about the Inhibition [3] of the same molecule?
**A.** The Inhibition was 24%.

**Q.** Which results are given for `Cc1cnn(-c2cccc(C(=O)NC3CCC(CCN4CCc5ccc(C#N)cc5CC4)CC3)c2)c1.Cl` (stereo unspecified)?
**A.** Inhibition [1]: 94%; Inhibition [2]: 48%; Inhibition [3]: 24%

**Q.** What does the source list for `Clc1ccc(Cc2nc3ccccc3[nH]2)cc1Cl`?
**A.** Inhibition [1]: 98%; Inhibition [2]: 2%; Inhibition [3]: 5%
